Reference: PubChem BioAssay AID504773 (Broad Institute, 2011)
Entries with a potency or affinity are not part of this list. The source made the active and inactive calls.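 How the source made its calls: active means polarization signal falls with dose and the fitted half-maximal concentration is at or below ten times the sample's top valid dose; inconclusive means flat curve at 30 to 70% inhibition, or poor fit; inactive means signal rises, flat within 30%, or potency beyond limit.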

Molecular target: Golgi-associated PDZ and coiled-coil motif-containing protein (Homo sapiens) (UniProt Q9HD26)
Test: potency against CAL PDZ-peptide interaction – biochemical, fluorescence polarization, Cerulean-tagged CAL PDZ, cherry-picks, dose response (AID 504773)
Conditions: CAL PDZ-peptide binding, 1 h; series mostly up to 50 µM

outcome, inactive:
O=C(Nc1cccc(F)c1)c1ccco1
O=S(=O)(c1cccc2ccccc12)N1CCCCC1
CC(C)=Cc1oc2ccc([N+](=O)[O-])cc2c1N1CCOCC1
Cc1nn2c3ccccc3nc2c2ccccc12
CC(C)OC(=O)C1CC(C)(O)C(=O)C(C(=O)OC(C)C)C1c1ccc([N+](=O)[O-])cc1 (stereo unspecified)
COc1ccc(NC(=O)c2cnn(-c3ccccc3)c2C)c(OC)c1
COc1cc([N+](=O)[O-])ccc1NC(=O)CN1CCN(C(=O)c2ccco2)CC1
O=C(Oc1c(CN2CCOCC2)cc(Cl)c2cccnc12)c1ccc(F)cc1
Cc1cc(C(=O)Nc2ccccc2Cl)c2ccccc2n1
O=C(O)c1ccc(S(=O)(=O)c2ccc3c(c2)C(=O)N(c2ccccc2[N+](=O)[O-])C3=O)cc1
COc1ccc(C(=O)Nc2nccs2)cc1
O=C(OCC(=O)N1CCc2ccccc2C1)c1cccnc1Cl
CCCCNC(=S)NNc1c(Cl)cc(Cl)cc1Cl
N#C/C(=C\c1c[nH]c2ccccc12)C(=O)NC1CC1
CCc1noc(C)c1C(=O)N1CCCC(CCC(=O)NCc2ccc(F)c(F)c2)C1 (stereo unspecified)
Oc1ccccc1N=Cc1c(O)ccc2oc3c(c12)CCCC3
COc1ccc(N2CCN(C3CCCN(Cc4ccc(F)cc4)C3)CC2)cc1 (stereo unspecified)
CS(=O)(=O)N1CCN(C(=O)c2ccc3c(c2)OCCO3)CC1
C=CCNC(=S)Nc1ccc(C)c(S(=O)(=O)N2CCCCC2)c1
CCC(=O)Nc1ccc(S(=O)(=O)NCc2ccco2)cc1
CC(CCCC(C)(C)O)NC(=O)c1ccc(OC2CCN(C(=O)C3CC3)CC2)cc1 (stereo unspecified)
O=C(Nc1nc2ccccc2[nH]1)c1cc2ccccc2o1
Cc1ccnc2nc(C(=O)OCCOc3ccc(F)cc3)nn12
CN1CC(=O)N(CC(=O)Nc2ccc(Br)cc2F)C1=O
Cc1cc(C)c(OCC(=O)OC(C)C(=O)NC2CC2)c(C)c1 (stereo unspecified)
COc1cc(C(=O)ON=C2C(C)=CC(=O)C=C2C)cc(OC)c1OC
CC12CNCC(C)(CN(C3(O)C(=O)Nc4ccc(Br)cc43)C1)C2=O (stereo unspecified)
Nc1ccc(N(CCO)CCO)cc1
Cc1sc2ncn(CC(=O)NCCCC(=O)N3CCN(Cc4ccc5c(c4)OCO5)CC3)c(=O)c2c1C
CC(=O)N1CCN(c2ccc(NC(=O)c3cccc(Cl)c3Cl)cc2)CC1
CC(=Nc1ccccc1O)c1sc2ccccc2c1O
Brc1cccc(CNCC2CCCO2)c1 (stereo unspecified)
CCOC(=O)C1CCN(C(=O)C2CC(=O)N(c3ccc4c(c3)OCCO4)C2)CC1 (stereo unspecified)
O=C1c2ccccc2C(O)N1c1ccccc1 (stereo unspecified)
O=[N+]([O-])c1ccccc1S(=O)(=O)NC1CCCCCCC1
COc1cccc(-c2cccc(NC(=O)C3CCN(Cc4ccc(CO)o4)CC3)c2)c1
